# A number with no mark means an inactive call.
# Tested on: TDF
# Experiment: H1.0 immunofluorescence intensity relative to DMSO (% of DMSO); higher = stronger H1.0 induction, active = 120 or more
# Settings: concentration: 10 µM; 24 h
# Summary of the method: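 H1.0 nuclear intensity or cell number is expressed as percent of the plate control, with the median of replicates taken. HCC1569 and TDF cells were treated with compounds at 10 µM for 24 h at 37 °C, in triplicate, then fixed and immunostained for H1.0 with DAPI as a nuclear stain. HCC1569 values were smoothed to correct for positional effects.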
# 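Also: TDF is a line of transformed human dermal fibroblasts of mesenchymal origin.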
row,Compound,H1.0 immunofluorescence intensity
1,"O=Cc1c2[nH]c3ccccc3c2cc2[nH]c3ccccc3c12 [6-Formylindolo [3,2-B] carbazole]",91.4
2,COc1cc2ccccc2cc1C(=O)OC(C)C(=O)NCc1ccc(F)cc1 (stereo not given) [IP3K Inhibitor],98.7
3,C#CC(N)CCC(=O)O (stereo not given) [gamma-Acetylinic GABA],93.2
4,"OC1C(O)C(O)C(O)C(O)C1O (stereo not given) [1,2,3,4,5,6-cyclohexanehexol]",96.9
5,CCCC1OC2CC3C4CCC5=CC(=O)C=CC5(C)C4C(O)CC3(C)C2(C(=O)CO)O1 (stereo not given) [Budesonide],82
6,"COC1=CC(=O)CC(C)C12Oc1c(Cl)c(OC)cc(OC)c1C2=O (single isomer, unassigned; (+)) [(+)-Griseofulvin]",99.2
7,"CN(C)CCC(c1ccc(Cl)cc1)c1ccccn1.O=C(O)C=CC(=O)O (single isomer, unassigned; (+)) [(+)-Chlorpheniramine maleate]",99.2
8,COc1nc(C)nc(Cl)c1NC1=NCCN1.Cl [Moxonidine hydrochloride],92
9,CN(C)CCCOC1C(C(O)CO)OC2OC(C)(C)OC21.Cl (stereo not given) [Amiprilose hydrochloride],82.4
10,"Cl.c1ccc(C2CCCC2NC2=NCCCCCCCCCCC2)cc1 (stereo not given) [MDL 12,330A hydrochloride]",85.7
11,COc1ccc2c(c1)c(CC(=O)O)c(C)n2C(=O)c1ccccc1 [1-benzoyl-5-methoxy-2-methylindole-3-acetic acid],96.8
12,CCn1cc(C(=O)O)c(=O)c2cc(F)c(N3CCN(C)CC3)cc21.CS(=O)(=O)O.O.O [Pefloxacine mesylate dihydrate],96.4
13,"CCCCCCCCC=CCCCCCCCC(N)=O [9,10-Octadecenoamide]",94.7
14,"CCCCC1CCC(c2nc(-c3ccncc3)no2)CC1 (stereo not given) [4-[5-(4-butylcyclohexyl)-1,2,4-oxadiazol-3-yl]pyridine]",108
15,COc1ccc(-c2cc(=O)c3c(O)cc(O)cc3o2)cc1 [Acacetine],100
16,COc1cc(=O)n(C)c2c(OCC(O)C(C)(C)O)cccc12 (stereo not given) [Foliosidine],93.5
17,CCCC[C@@H](C=O)NC(=O)[C@H](CC(C)C)NC(=O)[C@H](CC(C)C)NC(C)=O,160 (active)
18,Cl.O=c1n(CCCN2CCN(c3cccc(Cl)c3)CC2)nc2ccccn12 [Trazodone hydrochloride],89.5
19,CCCCCCCCCCCCCC(=O)NC(C)C(O)c1ccccc1 [L-erythro MAPP],98
20,COc1ccc(-n2c(SCC#N)nc3sc4c(c3c2=O)CCCC4)cc1,86.3
21,O=C(O)c1cc(=O)c2ccccc2[nH]1 [Kynurenic acid],91.3
22,CS(=O)c1ccc(-c2nc(-c3ccc(F)cc3)c(-c3ccncc3)[nH]2)cc1 (stereo not given),98
23,CS(=O)(=O)CCNCc1ccc(-c2ccc3ncnc(Nc4ccc(OCc5cccc(F)c5)c(Cl)c4)c3c2)o1.Cc1ccc(S(=O)(=O)O)cc1.Cc1ccc(S(=O)(=O)O)cc1 [Lapatinib ditosylate],93.5
24,O=C(C1CCCCC1)N1CC(=O)N2CCc3ccccc3C2C1 (stereo not given) [Praziquantel],94.8
25,"CCCCCC(O)C=CC=CC=CC(O)CC=CCCCC(=O)O [8(S),15(S)-DIHETE all trans]",92.4
26,Nc1ncnc2c1ncn2C1OC(CO)C(O)C1O (stereo not given) [Adenosine],92.7
27,CC1=C(CC(=O)O)c2cc(F)ccc2C1=Cc1ccc(S(C)=O)cc1 (stereo not given) [Sulindac],95
28,COc1ccc(-c2cc(=O)c3ccc(O)cc3o2)cc1 [Pratol],94
29,COc1cc(C2CC(=O)c3c(O)cc(O)cc3O2)ccc1O (stereo not given) [Homoeriodictyol],99
30,NC(N)=NC(=O)c1nc(Cl)c(N)nc1N [Amiloride],97.3

# From the supplement of paper PMC7156485
